From PubChem BioAssay
CHT block: inhibitors of human choline transporter CHT; B-score at 10 µM; High affinity choline transporter 1 (Homo sapiens), Q9GZV3; AID 488975, 2010; CHT-expressing cells, membrane potential dye, choline response; stronger effect = lower value; hit rate 0.86% among 310,000;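 active means B-score over 3 SD under the library average, and starting fluorescence ratio not unusually high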;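 further: choline stimulus applied at its EC90 after an EC20 pre-addition; B-score computed on integrated fluorescence ratio after choline addition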
Target sequence (Q9GZV3 whole entry, looked up): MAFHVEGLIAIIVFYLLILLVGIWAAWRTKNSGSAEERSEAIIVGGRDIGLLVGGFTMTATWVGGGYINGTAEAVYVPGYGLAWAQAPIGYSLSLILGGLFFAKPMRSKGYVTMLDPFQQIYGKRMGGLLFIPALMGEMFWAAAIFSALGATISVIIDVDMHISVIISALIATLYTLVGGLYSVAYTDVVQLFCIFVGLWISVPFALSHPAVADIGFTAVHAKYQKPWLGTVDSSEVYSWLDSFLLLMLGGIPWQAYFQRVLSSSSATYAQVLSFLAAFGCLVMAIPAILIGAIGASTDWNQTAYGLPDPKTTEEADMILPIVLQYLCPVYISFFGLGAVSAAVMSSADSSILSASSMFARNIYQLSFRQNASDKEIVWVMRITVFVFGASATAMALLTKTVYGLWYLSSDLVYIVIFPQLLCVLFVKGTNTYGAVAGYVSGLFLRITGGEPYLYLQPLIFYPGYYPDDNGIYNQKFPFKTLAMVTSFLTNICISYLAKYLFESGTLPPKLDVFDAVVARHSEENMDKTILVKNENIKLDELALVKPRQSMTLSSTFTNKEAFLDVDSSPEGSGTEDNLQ
IDE cell inh: human IDE inhibitors in live cells, primary screen, fluorescence polarization, HEK cells, FAbetaB substrate. FAbetaB cleavage. inhibition, % at 5.59 µM. hit rate 0.41% among 320,000;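 active means percent inhibition above the average of all tested compounds plus 3 SD, set per screening campaign, cut at about 16% in these data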;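 further: IDE supplied by intact live HEK cells; FP after avidin binding of uncleaved biotin substrate so inhibition keeps polarization high; 0% = DMSO wells and 100% = 60 µM reference IDE inhibitor Ii1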
ANO1 activ: TMEM16A chloride channel activators or potentiators, primary screen, cell-based, HTS; Anoctamin-1 (Mus musculus), Q8BHY3; HEK293 TMEM16A/YFP-H148Q/I152L, iodide quench fluorescence; stronger effect = lower value; B-score at 10 µM; hit rate 0.3% among 340,000; AID 623877, 2012;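 active means fluorescence-ratio B-score plate-corrected deviation score at least 3 library SD below zero, with starting fluorescence score within 5 deviations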;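 further: channel opened by trigger with iodide after compound preincubation; score built on the fluorescence ratio of max minus min over baseline; more negative score means more quench and so TMEM16A activation or potentiation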
IDE act: human IDE activators in live cells, primary screen, fluorescence polarization, HEK cells, FAbeta-B substrate; Insulin-degrading enzyme (Homo sapiens), P14735; FAbeta-B cleavage; 0% vehicle, 100% cell-free pure enzyme wells; AID 493087, 2011; activation, % at 5.96 µM; hit rate 0.073% among 340,000;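 active means activation above the mean of all tested compounds plus 3 SD, set per screening campaign, cut at about 17% in these data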
ANO1 block: TMEM16A chloride channel inhibitors, primary screen, cell-based, HTS; HEK293 TMEM16A/YFP iodide influx fluorescence, ionomycin; normalized B-score (activity score, 25-100; higher = stronger inhibition) at 10 µM; hit rate 1.2% among 310,000; AID 588511, 2011;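 active means ratio plate-corrected score three or more library SD toward inhibition, starting fluorescence score within five deviations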;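 further: score derived from kinetic fluorescence span divided by baseline fluorescence per well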
CHT allo act: CHT positive allosteric modulators, primary screen, cell-based, membrane potential dye, choline EC20. B-score at 10 µM. CHT-expressing cells; stronger effect = higher value; LV-AA mutant CHT in HEK293 cells. hit rate 0.49% among 310,000. AID 488977, 2010;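 active means initial fluorescence not abnormally high and integrated response B-score, plate-corrected, over 3 SD above library mean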
IDE cell inh cf: human IDE inhibitors in live cells, confirmation, fluorescence polarization, HEK cells, FAbetaB substrate; FAbetaB cleavage; shares compounds with IDE cell inh; inhibition, % at 5.59 µM; hit rate 51% among 1,200;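 active means mean inhibition across triplicate wells above the cutoff set by the earlier primary insulin-degrading enzyme screen, cut at about 16% in these data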;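 further: 0% = DMSO wells and 100% = 60 µM reference IDE inhibitor Ii1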
HEK cytotox: cytotoxicity in HEK cells, cytotoxicity control for IDE inhibitor project, cell-based, luminescence; shares compounds with IDE cell inh; hit rate 28% among 1,200; HEK293 cytotoxicity, ATP luminescence; inhibition, % at 5.59 µM; in the data active means inhibition above about 22%;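 further: 0% = vehicle wells and 100% = reference cytotoxic drug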
IDE FP artifact: fluorescent or optically active artefacts, dose response, artefact control for IDE inhibitor project, biochemical, fluorescence polarization; 30 tested, under 10 active; shares compounds with IDE cell inh; IC50, µM; FP counterscreen for fluorescent artifacts, IDE probe project; call rule not given here
An asterisk follows results filed as active; i = inactive; x = not tested or not shown. A selection: hits, their analogues and other compounds. The true share with any hit is near 2.7%.

SMILES	CHT block	IDE cell inh	ANO1 activ	IDE act	ANO1 block	CHT allo act	IDE cell inh cf	HEK cytotox	others
CC(=O)Oc1c(Cl)cc(Cl)cc1/C=C/c1ccc2ccccc2n1	i	45*	i	-65	i	i	68*	12
Cc1ccccc1N(CC(=O)Nc1ccccc1C(=O)O)S(C)(=O)=O	i	23*	i	-34	i	i	14	6
C[C@@H]1C=C(C(=O)NCc2nc3ccccc3[nH]2)O[C@H](OCCCCO)C1	i	17*	i	-4	i	i	3	13
COc1ccccc1N/C(N)=N/c1nc(C(F)(F)F)cc(=O)[nH]1	i	18*	i	-9	i	i	7	12
O=[N+]([O-])c1ccc(O)c2ncccc12	i	4	i	6	i	i	x	x
COc1ccc(CNC(=O)C2CCN(C(=O)[C@@H]3Cc4ccccc4CN3)CC2)cc1	i	0	i	3	i	i	x	x
CCCOc1ccc(-c2c(C(=O)N/N=C(\C)COc3ccccc3)nnn2-c2nonc2N)cc1	i	20*	i	-1	i	i	6	3
CC(C)Cn1cnc2c1c(=O)n(CC(=O)NC(=O)NC(C)(C)C)c(=O)n2Cc1ccccc1	i	-6	i	3	i	i	x	x
COc1ccc(-c2csc(NC(=O)c3cc(C)oc3C)n2)cc1OC	i	17*	i	-12	i	i	13	21
O/C(=C\c1nc2ccccc2[nH]1)c1cccs1	i	7	i	-5	i	i	x	x
CCOc1ccccc1NC(=O)CSc1nnc2ccc(-c3ccncc3)nn12	i	22*	i	-16	i	i	9	9
Cc1nnc(-c2ccccc2)c(=O)n1/N=C/c1c(O)ccc2ccccc12	i	54*	i	-59	i	i	40*	57*
CCn1c(SC)nnc1C1CCCN(CC(=O)Nc2ccccc2N2CCOCC2)C1 (configuration not stated)	i	-1	i	5	i	i	x	x
CCN(CC)c1ccc2cc(C=O)c(=O)oc2c1	i	91*	i	-69	i	i	67*	12
Cc1cc(C)c(OCC(=O)NCC2COc3ccccc3O2)c(C)c1 (configuration not stated)	x	-1	i	5	x	x	x	x
O=C1NC(=S)CN1c1ccccc1	i	24*	i	-31	i	i	5	7
CSc1nsc(SCC(=O)Nc2ccccc2C(=O)O)n1	i	17*	i	-10	i	i	15	12
Cc1ccc(-n2cc(CN3CCNC(=O)CC3)c(-c3cccc(C)c3)n2)cc1	i	0	i	-2	i	i	x	x
CCN(CC)Cc1c(O)ccc2occ(C(=O)c3ccccc3)c12	i	-2	i	5	i	i	x	x
COc1cccc(-c2nn(C)c3sc(C(=O)Nc4ccc5c(c4)OCCO5)cc23)c1	i	25*	i	-15	i	i	9	20
COc1ccc(C(=O)CSc2ncnc3nc[nH]c23)cc1	i	4	i	4	i	i	x	x
Cc1cccc(NC(=O)c2sc3nc(-c4ccccc4)cn3c2C)n1	i	17*	i	-11	i	i	11	29*
COc1cccc2c1C1COC3C4CC(C(=O)O)C(C(C2)N13)N4C (configuration not stated)	x	x	i	-2	x	x	x	x
CCOC(=O)c1ccc(NC(=O)C2CCN(S(=O)(=O)c3ccccc3)CC2)cc1	i	6	i	4	i	i	x	x
Oc1sc(C=Nc2ccc(F)cc2)c2ccccc12	i	18*	i	-7	i	i	34*	3
SMILES	CHT block	IDE cell inh	ANO1 activ	IDE act	ANO1 block	CHT allo act	IDE cell inh cf	HEK cytotox	others
O=C(c1cc(S(=O)(=O)N2CCN(c3ccccc3)CC2)ccc1Cl)N1CCCCCCC1	i	-4	i	7	i	i	x	x
COc1ccc(Nc2nc(-c3sc(C)nc3C)cs2)c(OC)c1	i	21*	i	-8	i	i	5	62*
O=[N+]([O-])c1cccc(NC(=S)N2CCCC2)c1	i	x	i	6	i	i	x	x
CCOC(=O)CC1C(=O)NCCN1c1nc2ccc(C)cn2c(=O)c1/C=C1\SC(=S)N(CC(C)C)C1=O (configuration not stated)	i	56*	i	-186	i	i	58*	10
O=C(N/N=C/c1c(O)n(-c2ccc(Cl)cn2)c(=O)c2ccccc12)c1ccncc1	i	22*	i	-27	i	i	38*	3
Cc1ccc(S(=O)(=O)N2CCC(=O)N(C(COCc3ccc(Cl)c(Cl)c3)Cc3ccccc3)CC2)cc1 (configuration not stated)	i	-1	x	x	i	i	x	x
O=C(CC(C(=O)O)c1ccccc1)Nc1ccccc1 (configuration not stated)	i	-5	i	7	i	i	x	x
COc1ccc(N(CC(=O)NC2CCCC2)C(=O)Cn2nnc(-c3ccc(C)o3)n2)cc1	x	x	i	4	x	x	x	x
CCCC(=O)NCC(c1cccs1)S(=O)(=O)c1ccc(C)cc1 (configuration not stated)	i	-8	i	1	i	i	x	x
CC(=O)c1ccc(NC(=O)[C@@H]2CCCN2C2=NS(=O)(=O)c3ccccc32)cc1	x	-2	i	1	x	x	x	x
